Sampled rows, rich in hits. Any-hit rate of the full collection: about 7.3%.
Rab9 promoter act: activators of Rab9 promoter | Huh7 Rab9 promoter-luciferase reporter, luminescence, 24 h | Potency, µM (highest dose often 9.22 µM), most hits filed as activators | 320,000 tested, 2.8% active | AID 485297; further: nearly all actives have a fitted effect of over 60% in size
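Stable Rab9-luc Huh7, 1500 cells/well, 2 h settle; cmpd in DMSO, 24 h, 37 °C/5% CO2; luciferase reagent 10 min RT; luminescence.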
FLuc modulator: counter-screen for miR-21 project: firefly luciferase inhibitors or activators; purified FLuc, Km substrates, luminescence inhibition; Potency, µM (top dose mostly 57.5 µM), hits mostly inhibitors; 360,000 tested, 6.9% active; AID 588342; further: nearly all actives have a fitted effect of over 55% in size
Target sequence (P08659 whole entry, looked up): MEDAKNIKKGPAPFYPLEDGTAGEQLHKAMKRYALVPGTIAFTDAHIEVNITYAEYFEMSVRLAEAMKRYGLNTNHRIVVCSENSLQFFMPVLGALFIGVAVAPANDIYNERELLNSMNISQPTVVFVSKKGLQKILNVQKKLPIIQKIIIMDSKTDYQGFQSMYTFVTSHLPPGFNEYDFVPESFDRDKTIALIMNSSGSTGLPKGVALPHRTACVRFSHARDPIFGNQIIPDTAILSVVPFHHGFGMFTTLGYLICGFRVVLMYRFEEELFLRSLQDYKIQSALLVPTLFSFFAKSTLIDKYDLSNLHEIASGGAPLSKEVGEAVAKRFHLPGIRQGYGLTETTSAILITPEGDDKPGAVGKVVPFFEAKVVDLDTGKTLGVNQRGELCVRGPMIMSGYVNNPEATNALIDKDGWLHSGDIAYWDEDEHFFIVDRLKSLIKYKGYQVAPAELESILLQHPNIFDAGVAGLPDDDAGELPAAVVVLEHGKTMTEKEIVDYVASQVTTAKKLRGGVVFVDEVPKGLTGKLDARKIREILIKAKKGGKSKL
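Purified P. pyralis luciferase, 10 nM final, with Km-level 10 uM D-luciferin and 10 uM ATP in 50 mM Tris acetate pH 7.5, 10 mM Mg acetate, 0.01% Tween-20, 0.05% BSA; 6-point qHTS titration about 60 µM downward; luminescence read.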
SMN2 splice enh: enhancers of SMN2 splice variant expression; HEK293 SMN2-luciferase splicing reporter, luminescence, 30-36 h; Potency, µM (series often up to 46.1 µM), hits mostly activators; 210,000 tested, 2.8% active; AID 1458; further: nearly all actives have a fitted effect of over 55% in size
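HEK293 cells carry an SMN2 minigene-luciferase reporter in which exon 7 inclusion puts luciferase in frame. Cells were seeded at 2000 cells/well, attached for 10-12 hours, then exposed to compounds for 30-36 hours at 37C before ONE-Glo luminescence.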
Luc counter: blocks Kinase-Glo luciferase, a counter-screen artifact; Kinase-Glo luciferase, ATP luminescence, 8 min; Potency, µM (top dose mostly 38.3 µM), most hits filed as inhibitors; 200,000 tested, 0.28% active; AID 1379; Q27757; further: nearly all actives have a fitted effect of over 60% in size
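Substrate mix (final 50 mM imidazole pH 7.2, 50 mM KCl, 7 mM MgCl2, 10 uM ATP, 0.01% Tween 20, 0.05% BSA) plus pin-tool compound, then Kinase-Glo detection mix; 8 min ambient, luminescence read.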
ELG1 genotoxic: genotoxicity induction in ELG1-luciferase HEK293T cells; HEK293T ELG1-luciferase reporter, luminescence, 16 h; Potency, µM (highest dose often 46 µM), most hits filed as activators; 330,000 tested, 1.3% active; AID 504466; further: nearly all actives have a fitted effect of over 60% in size
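HEK293T cells expressing luciferase-tagged ELG1 were treated with compound or DMSO for 16 hr at 37°C. Luciferase activity was then read after 30 min with ONE-Glo at room temperature; rising signal flags genetic stress.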
NPC1 prom act: NPC1 promoter activation | Huh7 NPC1 promoter luciferase reporter, 24 h | Potency, µM (highest dose often 9.22 µM), usual class: activators | 320,000 tested, 2.4% active | AID 485313; further: nearly all actives have a fitted effect of over 60% in size
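Stably transfected Huh7 (NPC1 promoter→luciferase), 1500 cells/well in Opti-MEM + 10% FBS, 2 h settle, then compound 24 h at 37 °C. Luminescence after 10 min with Amplite reagent.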
A number is an active result; 0 = inactive; ? = inconclusive; - = no result given; [ ] = another dose, or the depositor's remark. The call rests on the fitted dose curve; in most records, active means well fitted curve in the direction sought with a large enough effect; inconclusive means small, poorly fitted or top-dose-only effect, or another doubt; inactive means no such curve, though single readings can be large; an effect the other way counts as inactive or inconclusive.

SMILES | Rab9 promoter act | FLuc modulator | SMN2 splice enh | Luc counter | ELG1 genotoxic | NPC1 prom act
Cc1ccc(NC(=O)c2ccn(C)n2)c(Br)c1 | 3.2µM | 6µM | 2µM | ? | 5.2µM | ?
CCC(=O)Oc1ccc(/C=C(\C#N)c2nc3ccccc3[nH]2)cc1OC | - | 2.69µM | ? | - | - | -
COC(=O)c1c(-c2ccccc2)csc1N1C(=O)Nc2ccccc2N1O | 2.8µM | 4.8µM | ? | 0 | ? | ?
O=C(NCCc1cn2ccccc2n1)c1ccccc1F | 0 | 0 | 0 | 0 | 0 | 0
Cc1ccc(NC(=O)COc2ccc(S(=O)(=O)N3CCOCC3)cc2)cc1 | 0 | 0 | 0 | 0 | 0 | 0
O=C(c1ccc(S(=O)(=O)Nc2cccc(C(F)(F)F)c2)cc1)N1CCC1 | 0 | ? | - | - | 0 | 0
CC(C(=O)Nc1ccc(S(=O)(=O)N2CCCC2)cc1)N1CCc2ccccc2C1 (stereo unspecified) | 0 | - | - | - | 0 | 0
CC(C)OC(=O)COc1ccc(-c2ccccc2)cc1 | 0 | 12µM | 0 | 0 | 0 | 0
COc1cccc(CN2CCN(Cc3cccc(Br)c3)CC2)c1OC | 0[1.84 µM] | 0 | - | - | 0 | 0
COC(=O)C1=NN(C(=O)c2ccccc2)C(O)(c2ccc([N+](=O)[O-])cc2)C1 (stereo unspecified) | 0 | 23.9µM | - | - | 0 | 0
Oc1ccccc1/C=N/NC(=S)NC1CC2CC1C1C=CCC21 (stereo unspecified) | ? | 5.4µM | - | - | ? | 0
COc1ccc2nc(NC(=O)c3cccs3)sc2c1 | 0.28µM | 0.67µM | - | - | ? | 0.32µM
C/C=C/c1ccc(OCC(=O)O)c(OC)c1 | 0 | 0 | - | - | 0 | 0
CCN1CCN(/C=N/c2nc3c(s2)CCCC3)CC1 | ? | 1.3µM | 0 | 0 | 0.92µM | ?
COc1cc(OC)cc(-c2nc3ccccc3c(=O)o2)c1 | 0 | ? | 0 | 0 | 0 | 0
O=C(Nc1nc2c(s1)CCc1ccccc1-2)c1ccco1 | ? | 17µM | 16µM | 0 | 0 | ?
CC(=O)N(CCC1(c2ccc(C)cc2)CCOC(C(C)C)C1)Cc1ccco1 (stereo unspecified) | 0 | 0 | - | - | 0 | 0
COc1ccc(-c2csc(N(CCCN(C)C)C(=O)c3ccccc3F)n2)cc1 | 0 | 0 | - | - | 0 | 0
CCOC(=O)c1cccc(NC(=O)Nc2ccc(OCC)cc2)c1 | 2.8µM | 2.7µM | 10µM | 0 | 0 | 1.8µM
Cc1nn(-c2nc3ccccc3[nH]2)c(N)c1-c1ccccc1 | 0.63µM | 1.9µM | 2µM | 0 | ? | 1.6µM
Cc1cc(NC(=O)c2cccs2)no1 | 0 | ? | - | - | 0 | 0
N/C(=N\OC(=O)c1ccc(Cl)c([N+](=O)[O-])c1)c1ccccn1 | 0 | ? | - | - | 0 | 0
CCCc1ccc(/C=C2\C(=O)c3ccccc3C(O)=C2C(=O)OCC)cc1 | 0 | 3.4µM | 10µM | 0 | ? | 0
COc1ccccc1OCC(=O)Nc1nc(C)c(C)s1 | 3.98µM | 8.49µM | - | - | ? | 2.82µM
COc1ccc(-c2cc(C(=O)NNC(=O)c3csc(N4CCOCC4)n3)c3ccccc3n2)cc1 | 0 | 12µM | - | - | 0 | 0
SMILES | Rab9 promoter act | FLuc modulator | SMN2 splice enh | Luc counter | ELG1 genotoxic | NPC1 prom act
COc1ccc(C(=O)Nc2nc(N)n(-c3ccccc3)n2)cc1 | 0 | 17µM | 0 | 0 | 0 | 0
CCCCOc1cccc(-c2nnc(N)s2)c1 | 0 | ? | ? | 0 | ? | 0
Cc1ccccc1Cn1c(-c2cccs2)nc2ccccc21 | - | ? | 0 | - | - | -
CCOC(=O)N1CCN(c2nc3ccc(C(=O)c4ccccc4)cc3n3cnnc23)CC1 | 0 | 0 | - | - | 0 | 0
Cn1ccsc1=NC(=O)c1ccc(Cl)cc1 | ? | 17µM | 14µM | 0 | ? | ?
Cn1c(=O)c(NCCO)c2c3c(cccc31)C(=O)c1ccccc1-2 | 0 | 0 | 0 | 0 | 0 | 0
Cc1ccc(-c2nnc(-c3cccnc3)o2)cc1 | ? | 12µM | - | - | 20.6µM | 2.82µM
COc1cccc([C@@H]2Oc3ccc(OC)cc3C(=O)[C@H]2OC(=O)NCc2ccc3c(c2)OCO3)c1 | ? | 6µM | 0 | 0 | ? | 0
O=C(COc1ccc(S(=O)(=O)N2CCCC2)cc1Cl)NC1CC1 | 0 | 0 | 0 | 0 | 0 | 0
